# In PubChem BioAssay AID743144 (Broad Institute, 2013):
# Entries with a potency or affinity are not part of this list. Records with an inconclusive call do not appear. Unmarked numbers belong to inactive results. No rule for the calls is given here.
# Assay: cytotoxicity in COV362 ovarian cancer cells, dose response, cytotoxicity control for PAX8 inhibitor project, cell-based, plate reader, dry powder, SA12 (AID 743144)
# Conditions: series mostly up to 35 µM; activity change, negative = cytotoxicity: at the top concentration
row,SMILES,"activity change, negative = cytotoxicity"
1,C[C@H]1CN([C@@H](C)CO)C(=O)Cc2cc(NC(=O)NC3CCCCC3)ccc2O[C@@H]1CN(C)Cc1ccc(-c2ccccc2)cc1,21.3%
2,C[C@H](CO)N1C[C@H](C)[C@@H](CN(C)S(=O)(=O)c2ccc(Cl)cc2)OCCCC[C@H](C)Oc2ccc(NS(=O)(=O)c3ccccc3)cc2C1=O,-35.1%
3,C[C@H]1CN([C@@H](C)CO)C(=O)CCCn2nncc2CO[C@@H]1CN(C)C(=O)Nc1ccc(-c2cccs2)cc1,5.96%
4,CC(=O)N1CCOc2ccc(S(=O)(=O)N3CCN(c4cccc(C(F)(F)F)c4)CC3)cc21,-15.3% [at 50 µM]
5,N#C[C@@H]1[C@@H](c2ccc(-c3ccccc3F)cc2)[C@@H](CO)N1C(=O)C1CCC1,-4.33%
6,COc1cccc(C#Cc2ccc([C@@H]3[C@@H](C#N)N(C(=O)C4CCCCC4)[C@@H]3CO)cc2)c1,4.28%
7,N#C[C@@H]1[C@H](c2ccc(-c3ccccc3F)cc2)[C@@H](CO)N1C(=O)Cc1ccccc1,1.48%
8,COc1ccccc1C#Cc1ccc([C@H]2[C@@H](CO)N(C(=O)C3CCCC3)[C@H]2C#N)cc1,-0.208%
9,COc1cccc(C#Cc2ccc([C@@H]3[C@H](C#N)N(C(=O)c4ccccn4)[C@H]3CO)cc2)c1,-11%
10,C[C@@H]1CN([C@@H](C)CO)S(=O)(=O)c2ccc(C#C[C@@H](C)O)cc2O[C@H]1CN(C)Cc1ccc(-c2ccccc2)cc1,-24.5%
11,C[C@H](CO)N1C[C@H](C)[C@@H](CN(C)S(=O)(=O)c2ccc(-c3ccccc3)cc2)OCc2cn(nn2)CCCC1=O,8.14%
12,Cc1ccc(S(=O)(=O)CC(CN2CCCCC2)N2CCCCC2)cc1 (stereo unspecified),-29.5% [at 50 µM]
13,COc1ccc(S(=O)(=O)Nc2ccc3c(c2)CC(=O)N([C@@H](C)CO)C[C@H](C)[C@@H](CN(C)Cc2ccc(C(F)(F)F)cc2)O3)cc1,-11.9%
14,CCN(CC(=O)Nc1c(F)cccc1F)C(=O)c1cc(S(=O)(=O)N(C)C)ccc1N1CCCC1,-10.6% [at 50 µM]
15,O=C(Nc1ccc(OCC(F)(F)C(F)F)c(C(F)(F)F)c1)c1ccccc1O,-10.1% [at 50 µM]
16,COc1cccc(C#Cc2ccc([C@H]3[C@@H](CO)N(C(=O)c4ccccn4)[C@H]3C#N)cc2)c1,-41.4%
17,O=C1/C(=C/c2ccccc2)SC(=S)N1CC(=O)N1CCCCC1c1cccnc1 (stereo unspecified),0.677% [at 50 µM]
18,Cc1ccc(S(=O)(=O)Nc2ccc3c(c2)C(=O)N([C@H](C)CO)C[C@@H](C)[C@H](CN(C)Cc2ccc(C(F)(F)F)cc2)OCCCC[C@H](C)O3)cc1,1.4%
19,C[C@H](CO)N1C[C@H](C)[C@H](CN(C)C(=O)Nc2ccc(-c3cccs3)cc2)OCc2cnnn2CCCC1=O,19.4%
20,CC(C)(C)c1nnc(NC(=O)CCS(=O)(=O)c2ccccc2)s1,-23.7% [at 50 µM]
21,C[C@@H]1CN([C@H](C)CO)C(=O)CCCn2nncc2CO[C@H]1CN(C)Cc1ccc(Oc2ccccc2)cc1,2.48%
